The values that follow come from the supplement of paper PMC8728848.

Many of the other results were omitted from the sample, so the strongest signals are more common in it than they were.

Assay in all cases: glycan array binding signal (z-score within array); higher = stronger binding
What all share (conditions): glycan notation: IUPAC condensed, linker removed

The target of assay [1] is Fuc(a1-2)Gal(b1-4)GlcNAc6S. The method, boiled down:
(§1)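 Glycan array data were curated from 3228 arrays in the Consortium for Functional Glycomics database and kept only where the protein sequence was available. Glycan names were converted to IUPAC-condensed notation, and columns mapping to the same glycan were averaged. The binding signal is a within-array Z-score, averaged across arrays of the same protein sequence at different concentrations or buffers and across linkers. Negative Z-scores can be read as non-binding.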

The target of assay [2] is Fuc(a1-2)Gal(b1-4)[Fuc(a1-3)]GlcNAc. The method, boiled down: as §1
The target in assay [3] is Fuc(a1-2)Gal6S(b1-4)GlcNAc. Put shortly:
as §1

Assay [4] has as its target Fuc(a1-2)[Gal(a1-3)]Gal(b1-3)GlcNAc. Put shortly: as §1
The target of assay [5] is Fuc(a1-2)[GalNAc(a1-3)]Gal. Put shortly: as §1
For assay [6], the target named is Gal(a1-3)Gal(b1-4)[Fuc(a1-3)]GlcNAc. The method, boiled down: as §1
The next assay concerns the target Gal(b1-2)Gal. The method, boiled down:
as §1

The target of assay [7] is Gal(b1-3)GalNAc(b1-3)Gal(a1-4)Gal(b1-4)Glc. The method, boiled down:
as §1

Assay [8] concerns the target Gal(b1-3)[Fuc(a1-4)]GlcNAc(b1-3)Gal(b1-3)[Fuc(a1-4)]GlcNAc. The method, boiled down: as §1
Assay [9] addresses Gal(b1-4)GalNAc(b1-3)[Fuc(a1-2)]Gal(b1-4)GlcNAc. The method, boiled down: as §1
The target in assay [10] is Gal(b1-4)GlcNAc(a1-6)Gal(b1-4)GlcNAc. The method, boiled down: as §1
For assay [11], the target named is Gal(b1-4)GlcNAc(b1-3)[Gal(b1-4)GlcNAc(b1-6)]Gal(b1-4)GlcNAc. The method, boiled down:
as §1

Assay [12] deals with Gal(b1-4)GlcNAc(b1-3)[GlcNAc(b1-6)]Gal(b1-4)GlcNAc. Put shortly: as §1
The target in assay [13] is Gal(b1-4)GlcNAc(b1-6)[Gal(b1-3)]GalNAc. The method, boiled down: as §1
Another assay addresses GalNAc(b1-3)Gal. The method, boiled down: as §1
The target of assay [14] is GalNAc(b1-3)Gal(a1-4)Gal(b1-4)GlcNAc. Put shortly: as §1
The target of the next assay is GlcA(b1-6)Gal. The method, boiled down:
as §1

The target in the next assay is GlcNAc(b1-3)Gal(b1-4)Glc. The method, boiled down: as §1
For assay [15], the target named is GlcNAc(b1-4)GlcNAc(b1-4)GlcNAc(b1-4)GlcNAc(b1-4)GlcNAc. Put shortly:
as §1

In assay [16] the target is GlcNAc(b1-6)Gal(b1-4)GlcNAc. The method, boiled down:
as §1

Assay [17] deals with Man(a1-2)Man(a1-3)[Man(a1-2)Man(a1-6)]Man(a1-6)[Man(a1-2)Man(a1-2)Man(a1-3)]Man. The method, boiled down: as §1
Assay [18] deals with Neu5Ac(a2-3)Gal(b1-3)[Fuc(a1-4)]GlcNAc(b1-3)Gal(b1-4)[Fuc(a1-3)]GlcNAc. Put shortly: as §1
For assay [19], the target named is Neu5Ac(a2-3)Gal(b1-4)GlcNAc(b1-2)Man(a1-3)[Neu5Ac(a2-6)Gal(b1-4)GlcNAc(b1-2)Man(a1-6)]Man(b1-4)GlcNAc(b1-4)GlcNAc. Put shortly:
as §1

The target in assay [20] is Neu5Ac(a2-3)GalNAc(b1-4)GlcNAc. The method, boiled down:
as §1

A further assay concerns the target Neu5Ac(a2-6)Gal. Put shortly: as §1
The target in assay [21] is Neu5Ac(a2-6)Gal(b1-4)GlcNAc6S. Put shortly:
as §1

Assay [22] addresses Neu5Ac(a2-8)Neu5Ac(a2-8)Neu5Ac(a2-3)Gal(b1-4)Glc. Put shortly: as §1
The target in assay [23] is Neu5Ac9Ac(a2-6)Gal(b1-4)GlcNAc. The method, boiled down: as §1
Assay [24] has as its target Neu5Gc(a2-3)Gal(b1-4)GlcNAc. The method, boiled down: as §1
Assay [25] concerns the target Fuc(a1-2)Gal(b1-4)GlcNAc(b1-3)Gal(b1-4)GlcNAc(b1-3)Gal(b1-4)GlcNAc. The method, boiled down: as §1
Assay [26] concerns the target Fuc(a1-2)Gal(b1-4)[Fuc(a1-3)]GalNAc(b1-3)Gal(b1-4)[Fuc(a1-3)]GlcNAc. The method, boiled down:
as §1

Assay [27] concerns the target Fuc(a1-2)Gal(b1-4)[Fuc(a1-3)]GalNAc(b1-3)Gal(b1-4)[Fuc(a1-3)]GlcNAc(b1-3)Gal(b1-4)[Fuc(a1-3)]GalNAc. Put shortly: as §1
Another assay deals with Fuc(a1-2)[Gal(a1-3)]Gal. Put shortly:
as §1

The target in assay [28] is Fuc(a1-2)[Gal(a1-3)]Gal(b1-4)[Fuc(a1-3)]GlcNAc. Put shortly:
as §1

A further assay addresses Fuc(a1-3)GlcNAc. The method, boiled down: as §1
Assay [29] addresses Fuc(a1-3)[Gal(b1-4)]GlcNAc. The method, boiled down: as §1
Another assay addresses Gal(a1-2)Gal. The method, boiled down:
as §1

The target in assay [30] is Gal(b1-3)[Neu5Ac(a2-6)]GalNAc. The method, boiled down:
as §1

The target in assay [31] is Gal(b1-3)[Neu5Ac(b2-6)]GlcNAc. Put shortly:
as §1

Assay [32] deals with Gal(b1-4)GlcNAc(b1-2)Man(a1-3)[Gal(b1-4)GlcNAc(b1-2)Man(a1-6)]Man(b1-4)GlcNAc(b1-4)GlcNAc. The method, boiled down: as §1
For assay [33], the target named is Gal(b1-4)GlcNAc(b1-3)Gal(b1-4)GlcNAc(b1-3)Gal(b1-4)GlcNAc. The method, boiled down:
as §1

The target of assay [34] is Gal(b1-4)GlcNAc(b1-3)[Gal(b1-4)GlcNAc(b1-6)]GalNAc. Put shortly:
as §1

A further assay has as its target Gal6S(b1-4)Glc6S. The method, boiled down:
as §1

The next assay concerns the target GalNAc(b1-4)GlcNAc. The method, boiled down:
as §1

A further assay addresses GlcNAc(b1-3)GalNAc. The method, boiled down:
as §1

The target of the next assay is Kdn(a2-3)Gal(b1-4)GlcNAc. Put shortly: as §1
For assay [35], the target named is Neu5Ac(a2-3)Gal(b1-4)[Fuc(a1-3)]GlcNAc. The method, boiled down:
as §1

Assay [36] deals with Neu5Gc(a2-3)Gal(b1-3)GlcNAc. Put shortly:
as §1

Assay [37] concerns the target Fuc(a1-2)Gal(b1-4)[Fuc(a1-3)]GlcNAc(b1-3)Gal(b1-4)[Fuc(a1-3)]GlcNAc(b1-3)Gal(b1-4)[Fuc(a1-3)]GlcNAc. Put shortly:
as §1

Assay [38] concerns the target Fuc(a1-2)Gal6S(b1-4)Glc6S. The method, boiled down: as §1
Assay [39] has as its target Fuc(a1-2)[GalNAc(a1-3)]Gal(b1-4)GlcNAc. Put shortly: as §1
The next assay deals with Gal3S(b1-4)GlcNAc. The method, boiled down: as §1
For another assay, the target named is Gal3S4S(b1-4)GlcNAc. Put shortly:
as §1

Another assay has as its target Gal3S6S(b1-4)GlcNAc6S. Put shortly:
as §1

For the next assay, the target named is Gal6S(b1-4)GlcNAc6S. Put shortly:
as §1

For assay [40], the target named is GlcNAc(b1-2)Gal(b1-3)GalNAc. The method, boiled down:
as §1

The target in the next assay is Man(a1-2)Man(a1-3)Man. Put shortly:
as §1

The next assay addresses Neu5Ac(a2-3)Gal(b1-4)Glc. Put shortly:
as §1

The target of assay [41] is Neu5Ac(a2-6)Gal(b1-4)GlcNAc(b1-2)Man(a1-6)[Gal(b1-4)GlcNAc(b1-2)Man(a1-3)]Man(b1-4)GlcNAc(b1-4)GlcNAc. Put shortly:
as §1

In a further assay the target is Neu5Ac(a2-6)GalNAc. The method, boiled down: as §1

B1: GH95CBM (Clostridium perfringens) (protein)
chain: EKVAVETSVYLSELEWKSASTGYGEIQKDASCDGNTITLKGENGEKVSYDKGIGTHAHSEIVYSLEGLDYYDYFETFVGVDQEMAGTVASISFEVYLDNEKVFDSGLMTGDTTQKHVKVPIAGKNTLKLVVKDGGDSIGSDHGSFGDAKLT
B1: the “glycan array binding signal (z-score)” value was -0.334 in assay [1]; -0.325 in assay [2]; -0.296 in assay [3]; -0.321 in [4]; -0.291 in assay [5]; 4.88 in [6]. Further, the “glycan array binding signal (z-score)” value with Gal(b1-2)Gal is 2.38; in assay [7], 4.91; in assay [8] it was -0.312; in [9] it was 4.18; in [10] it was -0.283; in [11], -0.311. The “glycan array binding signal (z-score)” value in assay [12] is -0.326; in [13], 3.34; with GalNAc(b1-3)Gal, 3.84; in [14], 6.95; with GlcA(b1-6)Gal, -0.227; with GlcNAc(b1-3)Gal(b1-4)Glc, -0.347. The “glycan array binding signal (z-score)” value in assay [15] was -0.133; in assay [16] it was -0.319; in assay [17], 1.43; in assay [18] it was -0.265; in [19], -0.357; in assay [20], -0.362. In addition, the “glycan array binding signal (z-score)” value in the assay with Neu5Ac(a2-6)Gal was -0.355; in assay [21], -0.298; in [22], -0.343; in [23], -0.367; in [24], -0.34.

B2: NakA (Mycobacterium tuberculosum) (protein)
chain: SVVKPTKVTVFSPDGGADNPGEADLAIDGNPATSWKTDIYTDPVPFPSFKNGVGLMLQLPQATVVGTVAIDVASTGTKVEIRSASTPTPATLEDTAVLTSATALRPGHNTISVEAAAPTSNLLVWISTLGTTDGKSQADISEITIYAASD
In the case of B2, the “glycan array binding signal (z-score)” value in assay [25] stood at 2.46; in assay [26], 1.53; in assay [27], 2.85; in [2], 2.46; in the assay with Fuc(a1-2)[Gal(a1-3)]Gal, 0.037; in assay [28], 2.29. Moreover, the “glycan array binding signal (z-score)” value is 0.057 in [5]; 3.17 with Fuc(a1-3)GlcNAc; -0.303 in assay [29]; -0.019 with Gal(a1-2)Gal; -0.457 in [30]; -0.353 in assay [31]. Also, the “glycan array binding signal (z-score)” value in assay [32] was -0.5; in [33], -0.502; in [34] it was -0.414; in [13], -0.553; in the assay with Gal6S(b1-4)Glc6S, -0.213; in the assay with GalNAc(b1-4)GlcNAc, -0.305. Also, the “glycan array binding signal (z-score)” value was -0.001 in the assay with GlcNAc(b1-3)GalNAc, -0.507 with Kdn(a2-3)Gal(b1-4)GlcNAc, -0.418 in assay [35] and -0.404 in [36].

B3: CBM32-4 (Clostridium perfringens), P26831 (protein)
chain: MGSSHHHHHHSSGLVPRGSHMASVYEPSLVDAYVGDDGAKKAVDGDLKTRVKFLGAPSTGDTIVYDLGQEILVDNLKYVVLDTEVDHVRDGKIQLSLDGETWTDAINIGDGVENGVDDMFSTPLKNGYKHGNQSGGIVPIDSAYVEGDNLNQKARYVRILFTAPYRHRWTVINELMINNGEYIPTVNDPT
B3: the “glycan array binding signal (z-score)” value was -0.104 in [1]; -0.29 in assay [37]; 4.3 in assay [38]; -0.4 with Fuc(a1-2)[Gal(a1-3)]Gal; -0.266 in assay [39]; -0.195 in the assay with Gal3S(b1-4)GlcNAc. Moreover, the “glycan array binding signal (z-score)” value was 3.87 in the assay with Gal3S4S(b1-4)GlcNAc; 5.67 with Gal3S6S(b1-4)GlcNAc6S; 4.96 with Gal6S(b1-4)Glc6S; 4.9 in the assay with Gal6S(b1-4)GlcNAc6S; -0.264 in assay [40]; -0.021 with Man(a1-2)Man(a1-3)Man. Moreover, the “glycan array binding signal (z-score)” value in assay [17] was -0.564; in the assay with Neu5Ac(a2-3)Gal(b1-4)Glc, -0.183; in assay [41] it was -0.336; in the assay with Neu5Ac(a2-6)GalNAc it was -0.363.
